This note sets out measurements from paper PMC4336329 (PLoS ONE, 2015).

SMILES strings stand for the structures. The whole screen tested about 310,000 compounds, of which about 14,000 (4.5%) showed an effect of 50% or more. Effects have a minus sign here. This is one part of a sample in which strong results are shown more often than they occur.
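Also: peak tail current of the secondary pulse compared with the same well before compound.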

In the test the target is human ether-à-go-go-related gene (hERG) potassium channel (human, UniProt Q12809). Briefly: primary screen, population patch clamp on CHO cells stably expressing hERG; higher = less effect of the substance.
Sequence of human ether-à-go-go-related gene (hERG) potassium channel (Q12809 whole entry, looked up): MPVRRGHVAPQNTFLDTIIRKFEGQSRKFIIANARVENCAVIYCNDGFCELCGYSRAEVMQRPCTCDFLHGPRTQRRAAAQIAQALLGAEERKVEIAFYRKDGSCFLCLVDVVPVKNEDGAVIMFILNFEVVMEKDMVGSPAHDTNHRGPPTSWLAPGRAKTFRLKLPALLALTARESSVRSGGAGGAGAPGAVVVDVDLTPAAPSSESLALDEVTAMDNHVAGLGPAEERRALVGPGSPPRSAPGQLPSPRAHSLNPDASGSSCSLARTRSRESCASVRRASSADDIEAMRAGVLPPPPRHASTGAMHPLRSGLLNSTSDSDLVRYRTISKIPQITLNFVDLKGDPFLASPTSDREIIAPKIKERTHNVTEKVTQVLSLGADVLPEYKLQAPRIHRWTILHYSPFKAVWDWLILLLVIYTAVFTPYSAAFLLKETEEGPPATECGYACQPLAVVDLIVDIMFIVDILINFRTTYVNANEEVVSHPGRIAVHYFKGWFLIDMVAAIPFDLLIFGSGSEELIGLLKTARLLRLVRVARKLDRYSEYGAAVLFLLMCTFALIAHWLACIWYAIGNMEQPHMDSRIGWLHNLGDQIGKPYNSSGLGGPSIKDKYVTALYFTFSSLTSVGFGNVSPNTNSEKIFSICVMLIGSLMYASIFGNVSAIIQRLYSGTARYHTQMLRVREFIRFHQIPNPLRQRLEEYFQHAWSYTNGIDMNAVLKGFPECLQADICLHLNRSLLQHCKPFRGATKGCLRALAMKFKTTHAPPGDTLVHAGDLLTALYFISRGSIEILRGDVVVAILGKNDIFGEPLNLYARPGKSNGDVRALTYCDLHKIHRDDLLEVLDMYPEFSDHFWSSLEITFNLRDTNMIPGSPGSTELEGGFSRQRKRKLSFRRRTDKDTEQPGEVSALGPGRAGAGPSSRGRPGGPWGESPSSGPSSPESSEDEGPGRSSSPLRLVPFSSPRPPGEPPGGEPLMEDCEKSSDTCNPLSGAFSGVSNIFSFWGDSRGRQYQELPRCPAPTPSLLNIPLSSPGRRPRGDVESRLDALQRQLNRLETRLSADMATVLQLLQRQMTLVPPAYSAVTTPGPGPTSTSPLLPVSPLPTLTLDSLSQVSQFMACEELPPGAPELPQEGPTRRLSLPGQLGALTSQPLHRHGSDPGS
As to `N#Cc1ccccc1CSc1nc2ncc(Br)cc2[nH]1`, the “hERG current change (%, negative = inhibition) at 10uM” value is reported as 5.22%.

For `COc1ccc(CNCC(O)COc2ccc(C)cc2[N+](=O)[O-])cc1` (centres unmarked), the “hERG current change (%, negative = inhibition) at 10uM” value is recorded as -71.2%.

Consider `COc1ccc(/C=C/C(=O)c2ccc3c4c(cccc24)CC3)cc1OC`, for which the “hERG current change (%, negative = inhibition) at 10uM” value was 20.8%.

As for `c1ccc(CCNCCOc2ccccc2)cc1`, the “hERG current change (%, negative = inhibition) at 10uM” value came out at -0.101%.

On to `CCCn1c(SCC(=O)Nc2ccc3c(c2)OCCO3)nnc1-c1ccco1`, for which the “hERG current change (%, negative = inhibition) at 10uM” value is recorded as -66.1%.

Take `CCN(CCCNC(=O)C1CCC(=O)N1C1CCCC1)c1cccc(C)c1` (centres unmarked): the “hERG current change (%, negative = inhibition) at 10uM” value is -2.31%.

As for `CC1CN(C(=O)CCC(=O)NCCCN2CCC(Cc3ccccc3)CC2)c2cc(Cl)ccc2O1` (centres unmarked), the “hERG current change (%, negative = inhibition) at 10uM” value is recorded as -72.7%.

Consider `CC1CCN(Cc2c(C(=O)N3CCc4ccccc4C3)nc3ccc(Cl)cn23)CC1`, for which the “hERG current change (%, negative = inhibition) at 10uM” value is reported as -31.7%.

As to `COc1cc(NC(=O)CN(c2ccc(C)cc2)S(=O)(=O)c2c(C)noc2C)cc(OC)c1`, the “hERG current change (%, negative = inhibition) at 10uM” value is listed as 16.3%.

Regarding `Cc1csc(NC(=O)CSc2nnc(-c3ccccn3)n2-c2ccc(C)c(C)c2)n1`, the “hERG current change (%, negative = inhibition) at 10uM” value is -78.5%.

On to `Cc1cc(C)c(Cn2c3ccccc3c3cnn(CC(=O)NCCN4CCOCC4)c(=O)c32)c(C)c1`, for which the “hERG current change (%, negative = inhibition) at 10uM” value came to 2.31%.

Take `Cc1ccc(S(=O)(=O)N(C)C)cc1NC(=O)C(C)N(C)Cc1sccc1C` (centres unmarked): the “hERG current change (%, negative = inhibition) at 10uM” value is -16.1%.

Regarding `C/C=C/c1ccc(OCCOCCNCc2ccccc2)c(OC)c1.O=C(O)C(=O)O`, the “hERG current change (%, negative = inhibition) at 10uM” value is given as -37%.

With `COc1cccc(NC(=O)CN(C)C(C)C(=O)Nc2ccc(S(=O)(=O)N3CCCC3)cc2)c1` (centres unmarked), the “hERG current change (%, negative = inhibition) at 10uM” value is listed as -0.933%.

On to `CCN(CC)c1cc(C)c2cc(NC(=O)c3ccccc3F)ccc2n1`, for which the “hERG current change (%, negative = inhibition) at 10uM” value is reported as -81.3%.

Regarding `CS(=O)(=O)NC1CCN(Cc2ccccc2)CC1`, the “hERG current change (%, negative = inhibition) at 10uM” value was -2.95%.

For the compound `Cc1ccc(C)c(-n2c(SCC(=O)Nc3nonc3C)nnc2-c2ccoc2C)c1`, the “hERG current change (%, negative = inhibition) at 10uM” value is -61.2%.

Turning to `CSc1ccc(S(=O)(=O)NCC(=O)OCC(=O)NCc2cccs2)cc1[N+](=O)[O-]`, the “hERG current change (%, negative = inhibition) at 10uM” value is reported as -44.5%.

Take `COc1ccc(N(C(=O)c2snc(C(N)=O)c2N)C(C(=O)NC2CCCC2)c2cccs2)cc1OC` (centres unmarked): the “hERG current change (%, negative = inhibition) at 10uM” value is given as -1.74%.

As for `COCCCNC(=S)NCCNc1nc2cc(C)c(C)cc2cc1C#N`, the “hERG current change (%, negative = inhibition) at 10uM” value was found to be -2.23%.

Turning to `Cc1ccc(C)c(C(=O)CC2(O)C(=O)N(C)c3ccccc32)c1` (centres unmarked), the “hERG current change (%, negative = inhibition) at 10uM” value was 8.85%.

In the case of `COc1ccc(-c2nc3ccccc3c(=O)n2CCOc2ccccc2C)cc1`, the “hERG current change (%, negative = inhibition) at 10uM” value is given as 21%.

Regarding `O=C(Cn1nnc(-c2ccccc2NC(=O)c2ccccc2F)n1)NCc1ccco1`, the “hERG current change (%, negative = inhibition) at 10uM” value is 10.1%.

Take `O=C(NCCCc1ccccc1)c1ccc(-n2cncn2)c([N+](=O)[O-])c1`: the “hERG current change (%, negative = inhibition) at 10uM” value is given as -60.5%.

`CCc1ccc(C2=NNC(=Nc3c(C)n(C)n(-c4ccccc4)c3=O)SC2)cc1`: the “hERG current change (%, negative = inhibition) at 10uM” value is listed as 34.4%.

As to `CC1CCCCN1C(=O)c1cc2nc(-c3ccccc3)cc(-c3ccccc3)n2n1` (centres unmarked), the “hERG current change (%, negative = inhibition) at 10uM” value was -14.5%.

Take `Cc1ncc(S(=O)(=O)C(C)(C)C)c(N)n1`: the “hERG current change (%, negative = inhibition) at 10uM” value is listed as 2.37%.

Turning to `Cc1ccc(NC(=O)CCCn2nc(C)c3c(C)n(-c4ccccc4)nc3c2=O)cc1C`, the “hERG current change (%, negative = inhibition) at 10uM” value came to 24.6%.

Consider `Cc1nc2c(o1)CCc1ccccc1C2N1CCN(C)CC1.O=C(O)/C=C/C(=O)O` (centres unmarked), for which the “hERG current change (%, negative = inhibition) at 10uM” value is reported as -5.58%.

On to `CCN(CC)c1ccc(NC(=O)CN2CCN(c3ccccn3)CC2)cc1`, for which the “hERG current change (%, negative = inhibition) at 10uM” value is -2.86%.

`O=C(c1cc2ccccc2oc1=O)N(Cc1ccco1)Cc1cccs1`: the “hERG current change (%, negative = inhibition) at 10uM” value is reported as -58.3%.

As for `O=C1CC(N2CCOCC2)C(=O)N1CCc1ccccc1` (centres unmarked), the “hERG current change (%, negative = inhibition) at 10uM” value was 6.86%.

Turning to `COC(=O)[C@@H]1CCCN1Cc1c(C(=O)N2CCOCC2)nc2c(C)cccn12`, the “hERG current change (%, negative = inhibition) at 10uM” value came out at 24.1%.

Regarding `Cc1c(C(=O)N2CCN(c3ccc([N+](=O)[O-])cc3)CC2)oc2ccccc12`, the “hERG current change (%, negative = inhibition) at 10uM” value is given as -72.8%.

On to `O=C(c1ccccc1Cl)c1c(O)c2ccccc2oc1=O`, for which the “hERG current change (%, negative = inhibition) at 10uM” value came out at -3.19%.

On to `Cc1c(C(=O)N2CCC3(CC2)OCCO3)sc2ncnc(N3CCc4ccccc4C3)c12`, for which the “hERG current change (%, negative = inhibition) at 10uM” value was -33.7%.

Regarding `COc1ccc(NC(=O)CN2CCN(c3c(C)cc(C)cc3C)CC2)cc1`, the “hERG current change (%, negative = inhibition) at 10uM” value was 3.97%.

As to `Cc1cc2nc3n(c2cc1C)CC1CC(C(=O)NCCC(C)C)N(C)C31` (centres unmarked), the “hERG current change (%, negative = inhibition) at 10uM” value was 1.81%.

`Cc1cc(C(=O)Nn2c(-c3ccncc3)nc3ccccc3c2=O)ccc1[N+](=O)[O-]`: the “hERG current change (%, negative = inhibition) at 10uM” value came to 31.8%.

In the case of `CCCCn1c(-c2csc3ccccc23)n[nH]c1=S`, the “hERG current change (%, negative = inhibition) at 10uM” value is on record as 12.8%.

With `Cc1ccnc(SCc2cc(=O)c(OC(=O)c3ccc(S(=O)(=O)N(C)C)cc3)co2)n1`, the “hERG current change (%, negative = inhibition) at 10uM” value is listed as -36.4%.

Regarding `COc1ccccc1CNC(=O)c1cc2c(s1)CS(=O)(=O)C2`, the “hERG current change (%, negative = inhibition) at 10uM” value is reported as 10.3%.

Take `Clc1ccc2[nH]c3c(NCC4CCCO4)ncnc3c2c1` (centres unmarked): the “hERG current change (%, negative = inhibition) at 10uM” value is -16.2%.

For `O=C(NCc1ccc2c(c1)OCO2)c1ccccc1`, the “hERG current change (%, negative = inhibition) at 10uM” value stood at -4.18%.

With `CC(=O)N1CCCC(C(=O)c2ccc(Oc3ccccc3)cc2)C1` (centres unmarked), the “hERG current change (%, negative = inhibition) at 10uM” value came out at -5.43%.

For `CCOc1ccccc1NC(=O)COC(=O)CC(C)(C)CC1=NS(=O)(=O)c2ccccc2N1`, the “hERG current change (%, negative = inhibition) at 10uM” value is listed as -60.5%.

For the compound `O=C(NCC(c1ccco1)N1CCCC1)c1cn(Cc2ccccc2)nc1-c1ccccc1` (centres unmarked), the “hERG current change (%, negative = inhibition) at 10uM” value is listed as -58.5%.

On to `COc1ccc(OC)c(S(=O)(=O)n2ccnc2C)c1`, for which the “hERG current change (%, negative = inhibition) at 10uM” value is listed as 0.0552%.

On to `Cc1c([C@@H]2C[C@H]3CN(Cc4cccc(Cl)c4)C(=O)[C@]34CCCN24)cnn1C`, for which the “hERG current change (%, negative = inhibition) at 10uM” value is given as -45.5%.

Regarding `COc1ccccc1N1CCN(CC(=O)Nc2ccnn2C2CCCC2)CC1`, the “hERG current change (%, negative = inhibition) at 10uM” value is 3.01%.

`COc1ccc(C(CNC(=O)COc2c(C)cc(C)cc2C)N2CCOCC2)cc1` (centres unmarked): the “hERG current change (%, negative = inhibition) at 10uM” value is given as -12.1%.

Turning to `CC(=O)c1sc(NC(=O)C2CC(=O)N(Cc3ccco3)C2)nc1-c1ccccc1` (centres unmarked), the “hERG current change (%, negative = inhibition) at 10uM” value is recorded as -59.4%.

With `Cc1ccc(C(=O)OC2CCOC2=O)cc1NC(=O)c1ccco1` (centres unmarked), the “hERG current change (%, negative = inhibition) at 10uM” value is 0.0901%.

`Cc1cc(Cl)ccc1NC(=O)CSc1nnc(Cc2cccs2)n1Cc1ccco1`: the “hERG current change (%, negative = inhibition) at 10uM” value stood at -45.3%.

With `Cc1ccccc1-c1ncc(CN2CCN(C3CCCC3)C(CCO)C2)cn1` (centres unmarked), the “hERG current change (%, negative = inhibition) at 10uM” value came out at -25.8%.

For the compound `CCOc1ccccc1C(=O)NCCCCNC(=O)c1ccccc1OCC`, the “hERG current change (%, negative = inhibition) at 10uM” value is given as -31.4%.
